# Shown are actives, neighbours in structure and some others; about 19% of the full set was active somewhere.
# IL-1B inflam inh: blocks inflammasome-driven IL-1 beta release | THP-1 LPS/ATP IL-1B secretion, AlphaLISA, 16 h; active compounds read low | activity change, % at 57.5 µM | 360,000 compounds, 4.7% hits; in the data active = activity change below about -50%; inconclusive = mostly about -30% to -49%
#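 THP-1 cells pretreated 1 hr with compounds (up to 57.5 uM final), then stimulated with LPS (250 ng/mL final) plus ATP (1.25 mM final); secreted IL-1B measured by AlphaLISA after 16 hr, decreased signal indicating inhibition.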
# HT1080NT lethal: kills 2HG-producing HT-1080-NT fibrosarcoma cells; HT-1080-NT fibrosarcoma viability, CellTiter-Glo ATP luminescence, 48 h; Potency, µM (series often up to 46.1 µM), for inactives: at the highest dose activity, negative = less viability, hits mostly cytotoxic; 360,000 compounds, 1.6% hits; AID 686970;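 note: NT is the 2HG producing partner of a matched IDH1 knockdown line; potency is the fitted concentration of half-maximal effect; 0% = DMSO-treated cells and -100% = media-only wells without cells; nearly all actives have a fitted effect of over 55% in size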
#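 Compounds were tested in concentration-response format on HT-1080-NT cells for 48 hours at 37 degrees C. Cell viability came from CellTiter-Glo luminescence; curves were classified by r2, response magnitude and activity.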
# ELG1 DNA repair: blocks ELG1-dependent DNA repair in HEK293T cells; Potency, µM (doses to about 46.1 µM), without a hit: top-dose activity change, negative = inhibition, actives largely listed as inhibitors; HEK293T ELG1-luciferase reporter, luminescence, 16 h; DNA damage induced by 5-fluorouridine; 330,000 compounds, 2.3% hits; note: potency is the fitted concentration of half-maximal effect; nearly all actives have a fitted effect of over 55% in size
#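 Cells (2,000 per well) received 5-fluorouridine plus test compound or DMSO and were incubated 16 hr at 37 °C, 5% CO2. Luciferase activity was read by luminescence 30 min after ONE-Glo addition; signal suppression marked inhibition of damage-induced ELG1 function.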
# TDP1 cell CPT: growth inhibition of DT40 Tdp1-/-;hTDP1 cells with camptothecin (screen for TDP1 inhibitors). AID 686979. 420,000 compounds, 12% hits. chicken DT40 Tdp1-/-;hTDP1 cells + 20 nM CPT, ATP luminescence, 48 h. Potency, µM (series often up to 46.2 µM), inactives show at the highest dose activity change, negative = growth inhibition, most hits filed as inhibitors; note: potency is the fitted concentration of half-maximal effect; nearly all actives have a fitted effect of over 55% in size
#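 Chicken DT40 Tdp1-/- cells complemented with human TDP1, 400 cells/well, exposed to compounds plus 20 nM camptothecin for at least 48 h at 37 C; viability read as ATP content by CellTiter-Glo luminescence.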
# HT1080 IDH1KD tx: kills HT-1080 cells with IDH1 knockdown; HT-1080 IDH1 knockdown viability, ATP luminescence, 48 h; Potency, µM (highest dose often 46.1 µM), for the others: at the highest dose activity, negative = toxicity, most hits filed as cytotoxic; 360,000 compounds, 2% hits; AID 686971;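 note: potency is the fitted concentration of half-maximal effect; 0% = DMSO wells and -100% = cell-free medium wells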
#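 After a 2 h attachment period, IDH1KD HT-1080 cells took pin-transferred compound for 48 h at 37 °C; ATP-based luminescence after 10 min room-temperature reagent incubation reported viability.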
# DT40 TDP1 no CPT: qHTS for Inhibitors of human tyrosyl-DNA phosphodiesterase 1 (TDP1): qHTS in cells in absence of CPT; Potency, µM (highest dose often 46.2 µM), for the others: at the top dose activity change, negative = growth inhibition, hits mostly inhibitors; AID 686978, 2013; DT40 Tdp1-/- hTDP1 cells, no CPT, ATP luminescence, 48 h; 420,000 compounds, 15% hits; note: potency is the fitted concentration of half-maximal effect; nearly all actives have a fitted effect of over 55% in size
#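 Luminescent ATP content (CellTiter-Glo) served as the growth readout. Knockout chicken DT40 cells expressing human TDP1 were exposed to compounds without camptothecin for a minimum 48 hr at 37 °C.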
# Starred values were filed as active, the others as inactive; i = inactive; ? = inconclusive; . = not tested or not shown; [ ] = remark or other dose. Unless noted, calls come from the whole dose curve; as a rule, active = well fitted curve in the direction sought with a large enough effect; inconclusive = small, poorly fitted or top-dose-only effect, or another doubt; inactive = no such curve, though single readings can be large; an effect the other way counts as inactive or inconclusive. Unless noted, % is set by controls: 0 for no effect and ±100 for the full control effect.
SMILES,IL-1B inflam inh,HT1080NT lethal,ELG1 DNA repair,TDP1 cell CPT,HT1080 IDH1KD tx,DT40 TDP1 no CPT
COc1ccc(-c2noc(CSc3nc(N)cc(=O)[nH]3)n2)cc1,19.8,?,?,16.4µM*,?,18.4µM*
Cc1ccc(C)c(Cn2c(CN(C)Cc3ccccc3)nc3c2c(=O)n(C)c(=O)n3C)c1,-7.1,-6.5%,?,18.4µM*,-5.5%,14.6µM*
COc1cccc(Cn2c(NCC(C)C)nc3c2c(=O)n(C)c(=O)n3C)c1,21.0,?,-18.4%,29.1µM*,?,23.1µM*
COc1cc(/C=C2\SC(N3CCCCC3)=NC2=O)cc(OC)c1OC,?,-4.4%,?,20.6µM*,-8.1%,11.6µM*
c1ccc2c(c1)nc(CN1CCOCC1)n1c3ccccc3nc21,-21.3,-19.3%,.,13µM*,-4.0%,16.4µM*
CC1CC(C)CN(C(=O)C2CCCN(S(=O)(=O)c3cnc[nH]3)C2)C1 (centres undefined),10.8,-2.3%,-2.4%,-7.9%,3.7%,24.1%
Cc1ccc(Cl)cc1N1CCN(C(=O)CCS(=O)(=O)c2cccc3nonc23)CC1,-1.5,1.3%,?,?,-5.5%,?
O=C(O)CC(NS(=O)(=O)c1ccc(Cl)s1)c1ccccc1 (centres undefined),.,.,.,1.1%,.,27.8%
CCN(CC)c1ccc(NC(=O)CN2CCN(CC(=O)Nc3ccccc3OC)CC2)cc1,-6.5,-10.1%,?,23.1µM*,-8.9%,?
O=C1NC(=Nc2ccccc2)S/C1=C\c1ccccc1,33.7,0.5%,?,?,1.8%,?
O=C(NCCCN1CCCC1)c1cc2c(Cl)nc3ccccc3c2s1,.,?,?,14.6µM*,20.6µM*,11.6µM*
O=C(CSc1ccccc1C(=O)NCc1ccccc1)NC12CC3CC(CC(C3)C1)C2,?,-9.0%,?,?,-2.1%,29.1µM*
Cc1ccc2[nH]c(=O)c(CN(Cc3ccc4c(c3)OCO4)Cc3nnnn3Cc3ccco3)cc2c1,-59.1*,-18.9%,?,11.6µM*,-17.4%,?
CCOc1ccc(NC(=O)N(CCN2CCOCC2)Cc2ccc3c(c2)CCCN3CC)cc1,1.9,2.0%,?,?,0.0%,-4.5%
Cc1cc2ccccn2c1C(=O)c1nc(NCc2ccco2)ncc1Cl,1.1,-7.6%,?,?,-14.1%,-24.2%
Cc1ccc(-n2c(=O)c3c4c(sc3n(CC(=O)c3ccc(Cl)cc3)c2=O)CCC4)cc1C,.,.,.,-6.0%,.,-13.1%
CCCCC1=CC2=C(c3ccco3)C(=O)C(C)(OC(=O)c3ccc(OC)cc3)C(=O)C2=CN1CC(C)C (centres undefined),-4.1,22.7%,6.3%,3.26µM*,8.0%,5.17µM*
O=C(Cc1ccc(F)cc1)Nc1nnc(-c2ccc(F)cc2)o1,7.4,-21.4%,?,23.1µM*,-25.2%,?
CCNC(=S)Nc1scc(-c2ccccc2)c1C(=O)OCC,9.5,-28.5%,-7.9%,?,-29.1%,23.1µM*
CCc1ccc(Nc2nc(C)cc(C)n2)cc1,3.1,4.1%,?,?,-6.8%,?
N#Cc1c2ccc(OCC(=O)NCc3ccco3)cc2n2ccccc12,-18.0,-26.1%,-3.4%,-2.4%,-1.4%,-15.6%
COc1ccc(/C=N\NC(=O)c2ccc(F)cc2)cc1COc1ccccc1C(N)=O,i,-4.9%,8.5%,-24.0%,-0.6%,?
CCCCn1c(-c2csc3c2CCCC3)n[nH]c1=S,-2.5,-3.4%,3.0%,-19.8%,-22.0%,-16.8%
COc1cc(OC)cc(-c2c(Sc3ccccc3)c3cc(-c4ccc(OC)c(F)c4)ccc3n2C)c1,0.0,-3.0%,.,-8.7%,4.5%,-7.1%

# Source: PubChem
